# PubChem BioAssay
# Several values for one entry are separate records, joined by “and”; a condition that tells them apart may be missing. Equal entries are not always repeated. Records with an inconclusive call do not appear. Activity calls are given as the source filed them.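 How the source made its calls, unless noted: active means normalized viability below 100% at a tested concentration; inactive means the rest.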
# What was measured:
# [1] = viability loss in pontine glioma line – cell-based, SU-DIPG-XIII, MIPE4.0, CellTiter-Glo, qHTS, dose response (AID 1347061; cut-off not given, nearly all actives have AC50 up to about 37 µM;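 further: cells exposed to compound for 48 hours before readout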); conditions: CellTiter-Glo ATP luminescence
# [2] = growth inhibition of DIPG cells – cell-based, MIPE4.0 library, CellTiter-Glo luminescence, qHTS (AID 1347066; cut-off not given, nearly all actives have AC50 up to about 30 µM;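 further: cells exposed to compound for 48 hours before readout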); conditions: SU-DIPG-VI viability, CellTiter-Glo ATP luminescence
# [3] = growth inhibition of DIPG cells – cell-based, MIPE5.0 library, qHTS (AID 1347068; cut-off not given, nearly all actives have IC50 up to about 30 µM); conditions: SU-DIPG-XXV viability
# [4] = viability loss with induced miR-34 in A549 – imaging, A549 dox-inducible miR-34, nuclei and caspase counts, primary screen (AID 1347080;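 active means compounds whose cell count with miR-34 switched on is under 0.7 times the count with it off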); conditions: A549 miR-34 inducible, Hoechst nuclei count, 48 h
# [5] = compounds altering HSF1 focus formation in cells – imaging, Selleck Cancer Library (AID 1347162; in the data active means plate-normalised HSF1 focus index below about 0.46); conditions: human cells, HSF1 nuclear foci imaging, at 10 µM; SSMD: measured here: HSF1 foci SSMD mean; cell count: measured here: cell number; plate-normalised HSF1 focus index: stronger effect = lower value
# [6] = MELAS cybrid and Rieske KO viability enhancers – cell-based, MELAS cybrids, Rieske KO mouse fibroblasts, CellTiter-Glo, primary screen (AID 1508586;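 active means mean z-score across replicates of 1.96 or higher in either the MELAS or the Rieske mutant cell line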;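 further: z relative to plate mean and SD of compound and empty wells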); conditions: low glucose
# [7] = drug combination growth inhibition, ovarian cancer – cell-based, oncology-focused library, rucaparib conditional, profiling panel (AID 1508598); conditions: patient-derived ovarian cancer cells, CellTiter-Glo viability, 144 h, stronger effect = lower value
# [8] = growth inhibition, single agent or in combination, cell-based, chromothripsis tumors, cisplatin or BGB combos (AID 1671449; in the data active means inhibition above about 80%;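 further: cells exposed for 96 hours; 0% = vehicle DMSO and 100% = killing by high DMSO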); conditions: LFS_MB_P medulloblastoma cells
# [9] = growth inhibition, single agent and combos, cell-based, chromothripsis tumors, cisplatin or BGB combos (AID 1671450; in the data active means inhibition above about 80%;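 further: cells exposed to compound for four days; 0% = vehicle DMSO and 100% = cell killing by high DMSO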); conditions: HDN33 neuroblastoma cells, stronger effect = higher value
# [10] = growth inhibition, single agents and combos, ICB984, cell-based, cisplatin or BGB combos, synergistic combos for chromothripsis tumors (AID 1671451; call rule not given here;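 further: cells exposed for 96 hours before readout; 0% = vehicle DMSO and 100% = killing by high DMSO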); conditions: ICB984 medulloblastoma cells, drug combinations, stronger effect = higher value
# [11] = growth inhibition, single agents and combos, HTB85, cell-based, BGB or cisplatin IC20 combos, synergistic combos for chromothripsis tumors (AID 1671453; in the data active means inhibition above about 80%;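 further: cells exposed for 96 hours before readout; 0% = vehicle DMSO and 100% = high DMSO killing control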); conditions: HTB85 osteosarcoma cells, drug combinations, stronger effect = higher value
# [12] = growth inhibition, MDA-MB-436, cell-based, BGB or cisplatin combos, synergistic combos for chromothripsis tumors (AID 1671458; call rule not given here;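 further: cells exposed for 96 hours; 0% = vehicle DMSO and 100% = killing by high DMSO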); conditions: MDA-MB-436 breast carcinoma growth inhibition, drug combinations, stronger effect = higher value
# [13] = BT084 cell growth, single and combined drugs, ICGC_MB145, cisplatin and BGB IC40 combos (AID 1671461; in the data active means inhibition above about 80%;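 further: cells exposed to drugs for 96 hours; 0% = vehicle DMSO and 100% = high DMSO full killing control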); conditions: BT084 medulloblastoma cells, drug combinations, stronger effect = higher value
# [14] = RCMB18 cell growth, single agent and combined, cisplatin and BGB IC40 combos (AID 1671462; in the data active means inhibition above about 80%;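 further: cells exposed to compound for four days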); conditions: RCMB18 medulloblastoma cells, stronger effect = higher value
# [15] = CRL1545 cell growth, single agent and combined, cisplatin and BGB IC20 combos (AID 1671464; in the data active means inhibition above about 80%;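 further: cells exposed to compound for 96 hours before readout; 0% = vehicle DMSO and 100% = high DMSO killing control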); conditions: CRL1545 osteosarcoma cells, stronger effect = higher value
# [16] = viability loss in pontine glioma line – cell-based, JHH-DIPG-1, MIPE4.0, CellTiter-Glo, qHTS, dose response (AID 1347062; cut-off not given, nearly all actives have AC50 up to about 27 µM;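 on AC50: cells exposed to compound for two days before readout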); conditions: JHH-DIPG-1 viability, CellTiter-Glo ATP luminescence
# [17] = viability loss in pontine glioma line – cell-based, SU-DIPG-IV, MIPE4.0, CellTiter-Glo, qHTS, dose response (AID 1347063; cut-off not given, nearly all actives have AC50 up to about 30 µM;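 further: compound exposure lasted 48 hours before the viability readout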); conditions: CellTiter-Glo ATP luminescence
# [18] = viability loss in pontine glioma line – cell-based, SU-DIPG-XXV, MIPE5.0, CellTiter-Glo, qHTS, dose response (AID 1347065; cut-off not given, nearly all actives have AC50 up to about 26 µM;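 further: cells exposed to compound for 48 hours before ATP readout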); conditions: CellTiter-Glo ATP luminescence
# [19] = JHH-DIPG-1 glioma cell viability, MIPE5.0 library, CellTiter-Glo luminescence, qHTS (AID 1347067; cut-off not given, nearly all actives have AC50 up to about 26 µM;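 further: cells exposed to compound for 48 hours before readout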); conditions: JHH-DIPG-1 glioma viability, CellTiter-Glo ATP luminescence
# [20] = viability loss in pontine glioma line – cell-based, SU-DIPG-XIII, MIPE5.0, CellTiter-Glo, qHTS, dose response (AID 1347064; cut-off not given, nearly all actives have AC50 up to about 23 µM); conditions: CellTiter-Glo ATP luminescence
# [21] = measured here: with BGB IC20 combination, at 0.5 µM
# [22] = measured here: with cisplatin IC20 combination, at 0.5 µM
compound,measurement,setting,value
CN(C)Cc1ccc(-c2nc3cccc4c3n2CCNC4=O)cc1,AC50,[1],18.7 µM (active)
same,outcome,[2],inactive
same,outcome,[3],inactive
same,fold change,"[4]; stronger effect = lower value, cell number ratio, induced over uninduced",0.89 (inactive)
same,fold change,[4]; measured here: relative caspase fold change +Dox/-Dox,1.02
same,cell count,"[4]; measured here: total cells with miR-34 induction, stronger effect = lower value",6740
same,cell count,[4]; measured here: total cells without miR-34 induction,7560
same,SSMD,[5],-0.246
same,cell count,[5],7430
same,plate-normalised HSF1 focus index,[5],0.994 (inactive)
same,z-score,"[6]; MELAS cybrid survival, CellTiter-Glo 48 h, stronger effect = higher value",-0.319 (inactive)
same,z-score,"[6]; Rieske KO mouse fibroblast survival, CellTiter-Glo 72 h",-0.0135
same,viability,"[7]; at 0.000305 µM, OCI-C5x cells, with rucaparib 10 µM, 100% = cells with rucaparib alone",114% (inactive)
same,viability,"[7]; at 0.000305 µM, OCI-C5x cells, without rucaparib",127% (inactive)
same,viability,"[7]; at 0.000305 µM, OCI-P5x cells, with rucaparib 20 µM, 100% = cells with rucaparib alone",98.3% (active)
same,viability,"[7]; at 0.000305 µM, OCI-P5x cells, without rucaparib",118% (inactive)
same,viability,"[7]; at 0.00122 µM, OCI-C5x cells, with rucaparib 10 µM, 100% = cells with rucaparib alone",111% (inactive)
same,viability,"[7]; at 0.00122 µM, OCI-C5x cells, without rucaparib",142% (inactive)
same,viability,"[7]; at 0.00122 µM, OCI-P5x cells, with rucaparib 20 µM, 100% = cells with rucaparib alone",98.2% (active)
same,viability,"[7]; at 0.00122 µM, OCI-P5x cells, without rucaparib",119% (inactive)
same,viability,"[7]; at 0.00488 µM, OCI-C5x cells, with rucaparib 10 µM, 100% = cells with rucaparib alone",109% (inactive)
same,viability,"[7]; at 0.00488 µM, OCI-C5x cells, without rucaparib",121% (inactive)
same,viability,"[7]; at 0.00488 µM, OCI-P5x cells, with rucaparib 20 µM, 100% = cells with rucaparib alone",102% (inactive)
same,viability,"[7]; at 0.00488 µM, OCI-P5x cells, without rucaparib",115% (inactive)
same,viability,"[7]; at 0.0195 µM, OCI-C5x cells, with rucaparib 10 µM, 100% = cells with rucaparib alone",110% (inactive)
same,viability,"[7]; at 0.0195 µM, OCI-C5x cells, without rucaparib",128% (inactive)
same,viability,"[7]; at 0.0195 µM, OCI-P5x cells, with rucaparib 20 µM, 100% = cells with rucaparib alone",97% (active)
same,viability,"[7]; at 0.0195 µM, OCI-P5x cells, without rucaparib",111% (inactive)
same,viability,"[7]; at 0.0781 µM, OCI-C5x cells, with rucaparib 10 µM, 100% = cells with rucaparib alone",112% (inactive)
same,viability,"[7]; at 0.0781 µM, OCI-C5x cells, without rucaparib",136% (inactive)
same,viability,"[7]; at 0.0781 µM, OCI-P5x cells, with rucaparib 20 µM, 100% = cells with rucaparib alone",89.9% (active)
same,viability,"[7]; at 0.0781 µM, OCI-P5x cells, without rucaparib",107% (inactive)
same,viability,"[7]; at 0.313 µM, OCI-C5x cells, with rucaparib 10 µM, 100% = cells with rucaparib alone",117% (inactive)
same,viability,"[7]; at 0.313 µM, OCI-C5x cells, without rucaparib",118% (inactive)
same,viability,"[7]; at 0.313 µM, OCI-P5x cells, with rucaparib 20 µM, 100% = cells with rucaparib alone",88.6% (active)
same,viability,"[7]; at 0.313 µM, OCI-P5x cells, without rucaparib",101% (inactive)
same,viability,"[7]; at 1.25 µM, OCI-C5x cells, with rucaparib 10 µM, 100% = cells with rucaparib alone",109% (inactive)
same,viability,"[7]; at 1.25 µM, OCI-C5x cells, without rucaparib",121% (inactive)
same,viability,"[7]; at 1.25 µM, OCI-P5x cells, with rucaparib 20 µM, 100% = cells with rucaparib alone",88.7% (active)
same,viability,"[7]; at 1.25 µM, OCI-P5x cells, without rucaparib",92.1% (active)
same,viability,"[7]; at 5 µM, OCI-C5x cells, with rucaparib 10 µM, 100% = cells with rucaparib alone",120% (inactive)
same,viability,"[7]; at 5 µM, OCI-C5x cells, without rucaparib",114% (inactive)
same,viability,"[7]; at 5 µM, OCI-P5x cells, with rucaparib 20 µM, 100% = cells with rucaparib alone",78.4% (active)
same,viability,"[7]; at 5 µM, OCI-P5x cells, without rucaparib",83.9% (active)
same,inhibition,"[8]; at 0.5 µM, stronger effect = higher value",-24.1% (inactive) and -21.5% (inactive)
same,inhibition,"[8]; measured here: combination with BGB IC20, at 0.005 µM",-9.73% and -22%
same,inhibition,"[8]; measured here: combination with BGB IC40, at 0.005 µM",64% and -31.1%
same,inhibition,"[8]; measured here: combination with BGB IC40, at 0.05 µM",-13% and -56%
same,inhibition,"[8]; measured here: combination with cisplatin, at 0.5 µM, stronger effect = higher value",-37.5% and -16.8%
same,inhibition,"[8]; measured here: combination with cisplatin, at 5 µM, stronger effect = higher value",-29.7% and -74.4%
same,inhibition,"[9]; BGB combo, at 5 µM",-26.8% and -18.6%
same,inhibition,[9]; at 0.5 µM,-1.23% (inactive) and -27.1% (inactive)
same,inhibition,"[9]; cisplatin combo, at 5 µM",6.93% and -10.3%
same,inhibition,[9]; [21],-13.1% and -21.5%
same,inhibition,[9]; [22],15.7% and -26.9%
same,inhibition,"[9]; single agent, at 5 µM",-4.63% and 68.3%
same,inhibition,"[10]; BGB IC20 combo, at 0.005 µM",-1.21% and 16.5%
same,inhibition,"[10]; BGB IC40 combo, at 0.005 µM",-19.6% and -25.1%
same,inhibition,"[10]; BGB IC40 combo, at 0.05 µM",-33.7% and -42.1%
same,inhibition,[10]; at 0.5 µM,-15.4% (inactive) and -23.9% (inactive)
same,inhibition,"[10]; cisplatin combo, at 0.05 µM",-40.7% and -47.2%
same,inhibition,"[10]; cisplatin combo, at 0.5 µM",-18.6%
same,inhibition,"[10]; cisplatin combo, at 5 µM",-4.49% and -37.9%
same,inhibition,"[10]; measured here: 5 uM single agent, at 5 µM",-23% and -7.92%
same,inhibition,[11]; at 0.5 µM,17.4% (inactive) and -2.96% (inactive)
same,inhibition,"[11]; measured here: with BGB IC20, at 0.5 µM",58.8% and -16.5%
same,inhibition,"[11]; measured here: with BGB IC20, at 5 µM",10.8% and 1.62%
same,inhibition,"[11]; measured here: with cisplatin IC20, at 0.5 µM",-2.97% and 1.8%
same,inhibition,"[11]; measured here: with cisplatin IC20, at 5 µM",2.38% and -10.9%
same,inhibition,"[11]; single agent, at 5 µM",7.8% and -6.63%
same,inhibition,[12]; at 0.5 µM,-0.12% (inactive) and 3.53% (inactive)
same,inhibition,"[12]; measured here: BGB combination, at 0.5 µM",-12.4% and -11.3%
same,inhibition,"[12]; measured here: BGB combination, at 5 µM",-14% and -5.01%
same,inhibition,"[12]; measured here: cisplatin combination, at 0.5 µM",2.29% and 7.08%
same,inhibition,"[12]; measured here: cisplatin combination, at 5 µM",-4.32% and 2.44%
same,inhibition,[13]; at 0.5 µM,-6.05% (inactive) and -22.2% (inactive)
same,inhibition,"[13]; cisplatin combination, at 0.5 µM",-18.4% and -65.7%
same,inhibition,"[13]; cisplatin combination, at 5 µM",-58.6% and -32.7%
same,inhibition,"[13]; measured here: BGB IC40 combination 0.05 uM, at 0.05 µM",-19.6% and 43.4%
same,inhibition,"[13]; single agent, at 5 µM",-6.92% and -7.26%
same,inhibition,[14]; at 0.5 µM,-9.62% (inactive) and -41.4% (inactive)
same,inhibition,"[14]; cisplatin combo, at 5 µM",-40.6% and -33.3%
same,inhibition,"[14]; measured here: BGB IC40 combination, at 0.05 µM",-1.87% and -3.35%
same,inhibition,"[14]; measured here: combination with cisplatin, at 0.5 µM",-15.6% and -104%
same,inhibition,"[14]; single agent, at 5 µM",-19.5% and -24.5%
same,inhibition,[15]; at 0.5 µM,4.03% (inactive) and 11.8% (inactive)
same,inhibition,[15]; [21],-8.48% and 3.96%
same,inhibition,[15]; [22],8.84% and 14.3%
same,inhibition,"[15]; single agent, at 0.05 µM",17.2% and 13.3%
same,inhibition,"[15]; single agent, at 5 µM",-17.9% and -17.8%
Cn1cc(-c2ccncc2)c(-c2ccc(OCc3ccc4ccccc4n3)cc2)n1,outcome,[16],inactive
same,outcome,[17],inactive
same,AC50,[18],23.5 µM (active)
same,outcome,[2],inactive
same,outcome,[3],inactive
COc1ccc(C[C@@H](C)[C@@H](C)Cc2ccc(OC)c(OC)c2)cc1OC,AC50,[16],1.18 µM (active)
CNC(=O)[C@H](Cc1ccccc1)NC(=O)[C@H](CC(C)C)[C@H](CSc1cccs1)C(=O)NO,outcome,[1],inactive
same,outcome,[2],inactive
same,outcome,[19],inactive
same,outcome,[3],inactive
C[C@H](NC(=O)[C@@H](O)c1cc(F)cc(F)c1)C(=O)N[C@@H]1C(=O)N(C)c2ccccc2-c2ccccc21,outcome,[16],inactive
same,outcome,[17],inactive
same,outcome,[20],inactive
same,outcome,[2],inactive
same,outcome,[19],inactive
same,outcome,[3],inactive
